Screens deposited in PubChem BioAssay by Broad Institute.
This is one part of a sample in which hits are shown more often than they occur.
Rtt109 HAT inh = blocks Candida albicans Rtt109/Vps75 acetyltransferase activity; purified Rtt109/Vps75, ThioGlo CoA-SH fluorescence, 4 h; inhibition, % at 34.9 µM; 330,000 tested, 0.16% active; AID 540336;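 active = inhibition of at least 50% in every replicate; inconclusive = best replicate reaches 50% inhibition but some replicates fall short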
Target sequence (Q5AAJ8 whole entry, looked up): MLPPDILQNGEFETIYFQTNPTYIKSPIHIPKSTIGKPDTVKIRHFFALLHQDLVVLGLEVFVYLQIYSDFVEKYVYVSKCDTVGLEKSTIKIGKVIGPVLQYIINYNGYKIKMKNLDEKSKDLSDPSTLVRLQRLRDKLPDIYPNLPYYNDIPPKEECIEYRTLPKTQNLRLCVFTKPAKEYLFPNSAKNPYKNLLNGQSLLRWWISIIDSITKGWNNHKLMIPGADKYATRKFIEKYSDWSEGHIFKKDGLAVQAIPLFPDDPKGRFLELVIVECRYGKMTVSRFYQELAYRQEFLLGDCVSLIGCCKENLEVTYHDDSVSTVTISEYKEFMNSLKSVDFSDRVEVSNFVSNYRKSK
PglD DTNB = inhibitors of Campylobacter jejuni PglD acetyltransferase. purified PglD enzyme, DTNB colorimetric CoA detection. inhibition, % at 12.5 µM. 360,000 tested, 0.098% active. AID 602405; in the data active = inhibition above about 16%, passing the limit was not always enough; inconclusive = no clear call, values can overlap the other calls
DENV2 CPE rescue = inhibitors of DENV2 cytopathic effect | CPE inhibition, % at 9.99 µM | 350,000 tested, 1.7% active | DENV2-infected cells, cytopathic effect rescue, plate reader; in the data active = CPE inhibition above about 20%, passing the limit was not always enough; inconclusive = no clear call, values can overlap the other calls; tested in BHK-21 cells;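 note: 0% = median of neutral control wells and 100% = median of positive control wells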
N-glyco inh = N-linked glycosylation inhibition; 360,000 tested, 0.23% active; D54 ERlucT glycosylation luciferase reporter, 24 h; percent of 100 nM tunicamycin response; reporter increase, % at 12.5 µM; AID 588692;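 active = mean luciferase reporter signal, scaled so untreated is 0 and the glycosylation-blocking control 100, at or above a set limit in every replicate; inconclusive = mean reaches the limit but not every replicate does; inactive = mean below the limit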;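 note: luciferase carries N-glycosylation sites so blocking glycosylation raises the light; 0% = median of neutral control wells and 100% = median of 100 nM tunicamycin wells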
Numbers without * were called inactive; ? = inconclusive; · = not tested or not shown; ! = repeats disagree.

SMILES | Rtt109 HAT inh | PglD DTNB | DENV2 CPE rescue | N-glyco inh
N#C[C@@H]1[C@H](c2ccc(-c3ccccc3F)cc2)[C@H](CO)N1C(=O)C1CC1 | · | -2 | 87* | ·
O=C(N/N=C/c1ccc(N2CCOCC2)cc1)c1ccncc1 | 9 | -4 | 72* | -1
C[C@@H]1CN([C@@H](C)CO)C(=O)Cc2cc(NC(=O)Cc3cn(C)c4ccccc34)ccc2O[C@@H]1CN(C)C(=O)Nc1ccc2c(c1)OCO2 | · | -1 | -3 | ·
O=C(c1nnsc1S(=O)c1ccc(Cl)cc1)N1CCOCC1 (stereo not drawn) | 136* | 2 | · | -15
Cc1ccc2c(c1)[C@H]1[C@H](CO2)[C@H](c2ccccc2)[C@]2(C)C(=O)Nc3ccccc3C(=O)N12 | -3 | 3 | -11 | 13
COc1ccc2[nH]c(=O)c(CN(Cc3nnnn3Cc3ccc(F)cc3)CC3CCCO3)cc2c1 (stereo not drawn) | -14 | · | · | 1
CC(=O)c1cccc(NC(=O)c2ccc(NC(=O)CCS(=O)(=O)c3cccs3)cc2)c1 | 2 | -10 | 28* | -4
CN1CCc2cc3c(c4c2[C@H]1[C@H](O)c1ccccc1-4)OCO3 | -27 | -4 | 3 | 33*
COC(=O)c1ccc2nc(-c3ccco3)c(Cc3ccccc3)n2c1 | · | -6 | 5 | 0
C[C@@H]1CCCCO[C@@H](CN(C)S(=O)(=O)c2cccs2)[C@H](C)CN([C@H](C)CO)C(=O)c2cc(NC(=O)Nc3ccccc3)ccc2O1 | · | 0 | 60* | ·
COc1ccc2c3c(n(C)c2c1)[C@@H](CO)N(C(=O)C1CCCC1)CC31CN(C(=O)Nc2cccc(F)c2)C1 | · | · | 77* | ·
Cc1noc(C)c1S(=O)(=O)N(C)C[C@@H]1OCCCC[C@@H](C)Oc2ccc(NC(=O)Cc3ccccc3)cc2C(=O)N([C@H](C)CO)C[C@H]1C | · | 1 | -6 | ·
COc1ccc(CC(=O)OCC(=O)NCCNC(=O)COC(=O)Cc2ccc(OC)cc2)cc1 | 9 | 5 | 61* | 1
C/C=C/c1ccc([C@H]2[C@@H](CO)N(CC3CCOCC3)C23CN(S(=O)(=O)CC)C3)cc1 | · | · | 27* | ·
Cc1ccc(C(=O)Nc2cc(S(=O)(=O)N3CCOCC3)ccc2N2CCCC2)cc1 | 1 | 2 | 2 | 45*
COc1ccc(NC(=O)Nc2ccc3c(c2)C(=O)N([C@@H](C)CO)C[C@H](C)[C@H](CN(C)C(=O)Nc2cccc4ccccc24)O3)cc1 | · | -4 | 31* | ·
COc1ccc2c3c(n(C)c2c1)[C@@H](CO)N(C(C)=O)CC31CCN(C(=O)c2cnccn2)CC1 | · | · | 23* | ·
CCCNC(=O)N1CC2(CN(C(=O)c3cccc(F)c3)C2)c2c([nH]c3cc(OC)ccc23)[C@H]1CO | · | · | 10 | ·
O=C1c2ccccc2[C@@H]2C[C@@H](O)[C@H](Nc3cccc4ccccc34)CCN12 | -5 | 0 | 26* | 8
Nc1ccc(CC(N)c2csc(Nc3cc(Oc4ccccc4)ncn3)n2)cc1 (stereo not drawn) | · | 0 | 46* | -8
COc1ccc(COCC23N=C4SCc5ccccc5CN4[C@H](c4ccccc4O2)[C@H]3COC(=O)c2ccccc2)cc1 | · | -2 | 32* | ·
COc1ccc(NC(=O)N(C)C[C@H]2Oc3ccc(NC(=O)CCN4CCOCC4)cc3C(=O)N([C@@H](C)CO)C[C@@H]2C)cc1 | · | 1 | -7 | ·
CC(C)NC(=O)N(C)C[C@H]1OCc2cnnn2CCCC(=O)N([C@H](C)CO)C[C@@H]1C | · | -3 | 92*! | 2
C[C@@H]1CN([C@H](C)CO)C(=O)c2cc(NC(=O)Nc3ccccc3)ccc2O[C@H]1CN(C)C | · | 5 | 2 | ·
O=C1c2ccccc2C(Nc2ccc(F)c(Cl)c2)N1Cc1ccco1 (stereo not drawn) | 4 | 7 | 36* | -3
SMILES | Rtt109 HAT inh | PglD DTNB | DENV2 CPE rescue | N-glyco inh
C[C@@H]1CCCCO[C@H](CN(C)C(=O)Nc2ccc3c(c2)OCO3)[C@@H](C)CN([C@H](C)CO)C(=O)c2cc(NC(=O)c3ccccc3)ccc2O1 | · | -1 | 5 | ·
C[C@@H]1CN([C@@H](C)CO)C(=O)Cc2cc(N(C)C)ccc2O[C@@H]1CN(C)Cc1ccc(C(=O)O)cc1 | · | 5 | 33* | ·
O=C1c2ccc([N+](=O)[O-])cc2C(=O)N1Cc1cccnc1 | 5 | 6 | 90* | 0
C[C@H]1CCCCO[C@H](CN(C)Cc2ccc3c(c2)OCO3)[C@@H](C)CN([C@@H](C)CO)C(=O)c2cc(NC(=O)c3ccncc3)ccc2O1 | · | 0 | -7 | ·
COc1ccc(S(=O)(=O)N(C)C)cc1NC(=O)Cc1ccc(S(=O)(=O)N2CCOCC2)s1 | 51* | -1 | -1 | -2
C[C@@H]1CN([C@@H](C)CO)C(=O)Cc2cc(NC(=O)CCCCCC(=O)Nc3ccccc3N)ccc2O[C@H]1CN(C)C | · | 21* | ? | ·
Cc1ccc(S(=O)(=O)N(C)C[C@H]2OCCCC[C@H](C)Oc3ccc(N(C)C)cc3C(=O)N([C@@H](C)CO)C[C@@H]2C)cc1 | · | 10 | 6 | ·
Nc1sc(Cc2ccccc2)cc1C(=O)c1c(-c2ccccc2)[nH]c2ccccc12 | · | · | 84* | ·
COc1ccc(C(CNc2ncnc3sc(C)c(C)c23)N(C)C)cc1 (stereo not drawn) | 3 | -3 | 0 | -8
CCCC(=O)Nc1ccc2c(c1)C(=O)N(C)C[C@@H](OC)[C@@H](C)CN(C(=O)c1ccccc1F)[C@H](C)CO2 | · | 1 | -10 | ·
C[C@H]1CCCCO[C@H](CN(C)C(=O)NC2CCCCC2)[C@@H](C)CN([C@@H](C)CO)C(=O)c2cc(NC(=O)Nc3ccc(F)cc3)ccc2O1 | · | · | 32* | ·
COc1cc2c(cc1OC)C(c1ccccc1)N(C(=O)c1ccccc1F)CC2 (stereo not drawn) | 1 | 2 | 5 | 37*
CCS(=O)(=O)Nc1ccc2c(c1)C(=O)N(C)C[C@H](OC)[C@H](C)CN(CC1CCCC1)[C@H](C)CO2 | · | 0 | · | ·
CC1(C(=O)NCc2ccco2)Cc2c(-c3cccc(C(N)=O)c3)ccnc2O1 (stereo not drawn) | · | -7 | -1 | 38*
CCC(=O)N1C[C@H](O)COC[C@H]2O[C@H](CC(=O)NCc3ccc(Oc4ccccc4)cc3)CC[C@@H]21 | · | 8 | ? | ·
C[C@@]12C(=O)Nc3ccc(Cl)cc3C(=O)N1[C@H]1c3cc(Cl)ccc3OC[C@@H]1[C@@H]2c1ccccc1 | -3 | 1 | · | 17
COc1cccc(-c2cnc3c(c2)C(=O)N([C@H](C)CO)C[C@H](C)[C@@H](CN(C)Cc2ccncc2)O3)c1 | · | 1 | -4 | ·
Cc1noc(C)c1S(=O)(=O)Nc1ccc2c(c1)C(=O)N([C@@H](C)CO)C[C@H](C)[C@H](CN(C)CC1CCCCC1)OCCCC[C@@H](C)O2 | · | 2 | 1 | ·
Cc1cccc(C)c1NC(=O)CN1CCN(C(=O)C2CCC2)CC1 | -9 | -6 | 3 | 0
COc1ccc2c3c(n(C)c2c1)[C@@H](CO)N(C(=O)C1CCCCC1)CC31CCN(C(=O)c2ccncc2)CC1 | · | · | 42* | ·
C[C@@H]1CN([C@@H](C)CO)C(=O)c2cc(NC(=O)Nc3ccc(C(F)(F)F)cc3)ccc2O[C@@H](C)CCCCO[C@@H]1CN(C)Cc1ccc(C(=O)O)cc1 | · | 0 | -1 | ·
Cc1ccc2oc(C(=O)NCc3ncc(C)[nH]3)c(C)c2c1 | -1 | 1 | -4 | 29*
C[C@@H]1CCCCO[C@H](CN(C)C(=O)Nc2ccc(F)cc2)[C@@H](C)CN([C@H](C)CO)C(=O)c2cc(NC(=O)CCC(F)(F)F)ccc2O1 | · | -2 | 13 | ·
Cc1cccc(S(=O)(=O)N2CCCCN3[C@H](CO)[C@H](c4ccc(-c5cccnc5)cc4)[C@@H]3C2)c1 | · | 0 | 47* | ·
Cc1ccc(/C=C2\SC(=S)N(CCCC(=O)Nc3cccc(C(=O)O)c3)C2=O)cc1 | 15 | -2 | 85* | 2
COc1ccc(-c2cc(-c3ccc(Cl)cc3)c(C#N)c(SCC(=O)O)n2)cc1 | -1 | 1 | 61* | 0
